Data as given in paper PMC7862700, “An all-to-all approach to the identification of sequence-specific readers for epigenetic DNA modifications on cytosine”.

What was measured:
Assay in all cases: DAPPL (digital affinity profiling via proximity ligation, sequencing); 10 mM Tris-HCl pH 7.5, 50 mM NaCl, 1 mM DTT, 4% glycerol, room temperature, 30 min; GST-TFs on glutathione beads, 16-mer random dsDNA library, 0.1% formaldehyde crosslink after washing; high values mean tight binding
FEV = target: T1, FEV (Homo sapiens, UniProt Q99581 1-238); conditions: protein: recombinant; tags: N-terminal GST; dsDNA, one strand shown
T1 sequence: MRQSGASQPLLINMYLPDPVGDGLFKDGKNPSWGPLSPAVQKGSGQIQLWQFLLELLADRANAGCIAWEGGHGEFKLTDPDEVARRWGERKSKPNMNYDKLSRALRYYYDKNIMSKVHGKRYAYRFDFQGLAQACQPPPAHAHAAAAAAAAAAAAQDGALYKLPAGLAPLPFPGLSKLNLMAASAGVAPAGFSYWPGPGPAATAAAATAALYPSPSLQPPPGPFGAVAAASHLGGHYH
Procedure, shortened: (§1)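 Human transcription factors fused to GST were expressed in yeast, captured on glutathione beads, given DNA barcodes and pooled with a GST-only negative control. Pools were incubated with 200 nmole of a 16-mer random double-stranded DNA library in Tris/NaCl/DTT/glycerol buffer at room temperature for 30 min. They were then washed, crosslinked with 0.1% formaldehyde, proximity-ligated (BsaI/T4 ligase, 1 h, 37 °C), PCR-amplified and sequenced on an Illumina NextSeq500. Binding signal is each 6-mer's read frequency for a factor divided by its frequency for the GST control.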

ETV5 = ETV5 (Homo sapiens, UniProt P41161 1-510); conditions: protein: recombinant; tags: N-terminal GST; dsDNA, one strand shown
Procedure, shortened: as §1

HSF1 = HSF1 (Homo sapiens, UniProt Q00613 1-529); conditions: protein: recombinant; tags: N-terminal GST; chain copies: 3; dsDNA, one strand shown
Procedure, shortened: as §1

SPIC = target: T2, SPIC (Homo sapiens, UniProt Q8N5J4 1-248); conditions: protein: recombinant; tags: N-terminal GST; dsDNA, one strand shown
T2 sequence: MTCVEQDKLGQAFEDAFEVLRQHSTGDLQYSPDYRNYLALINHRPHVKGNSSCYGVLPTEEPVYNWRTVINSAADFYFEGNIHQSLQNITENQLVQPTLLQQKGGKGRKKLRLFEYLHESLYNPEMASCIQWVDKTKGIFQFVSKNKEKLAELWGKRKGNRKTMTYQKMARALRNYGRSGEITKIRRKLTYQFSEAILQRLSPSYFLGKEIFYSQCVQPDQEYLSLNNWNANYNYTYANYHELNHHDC
Procedure, shortened: as §1

ELF4 = ELF4 (Homo sapiens, UniProt Q99607 1-663); conditions: protein: recombinant; tags: N-terminal GST; dsDNA, one strand shown
Procedure, shortened: as §1

ELK4 = target: T3, ELK4 (Homo sapiens, UniProt P28324-2 1-405); conditions: protein: recombinant; tags: N-terminal GST; dsDNA, one strand shown
T3 sequence: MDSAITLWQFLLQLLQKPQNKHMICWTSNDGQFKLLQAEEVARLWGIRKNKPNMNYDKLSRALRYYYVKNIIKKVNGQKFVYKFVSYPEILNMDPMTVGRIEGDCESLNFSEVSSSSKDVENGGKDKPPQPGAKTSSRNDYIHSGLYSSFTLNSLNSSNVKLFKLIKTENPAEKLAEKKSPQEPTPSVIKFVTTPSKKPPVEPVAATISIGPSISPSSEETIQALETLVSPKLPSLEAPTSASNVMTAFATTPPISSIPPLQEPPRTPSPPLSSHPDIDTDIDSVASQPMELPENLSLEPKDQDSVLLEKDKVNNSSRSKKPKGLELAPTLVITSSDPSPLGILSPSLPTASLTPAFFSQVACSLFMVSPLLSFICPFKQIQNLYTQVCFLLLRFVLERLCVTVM
Procedure, shortened: as §1

ETV2 = target: T4, ETV2 (Homo sapiens, UniProt O00321 1-342); conditions: protein: recombinant; tags: N-terminal GST; dsDNA, one strand shown
T4 sequence: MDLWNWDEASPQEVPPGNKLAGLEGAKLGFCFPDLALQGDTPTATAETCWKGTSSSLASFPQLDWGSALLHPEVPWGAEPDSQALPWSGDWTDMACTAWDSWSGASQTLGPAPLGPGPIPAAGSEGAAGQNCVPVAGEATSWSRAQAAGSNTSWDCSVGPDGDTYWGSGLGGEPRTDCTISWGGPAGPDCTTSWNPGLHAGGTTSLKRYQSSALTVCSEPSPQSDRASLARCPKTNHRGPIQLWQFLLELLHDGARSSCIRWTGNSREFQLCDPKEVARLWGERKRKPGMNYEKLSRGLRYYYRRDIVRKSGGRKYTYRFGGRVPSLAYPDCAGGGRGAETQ
Procedure, shortened: as §1

ELF3 = target: T5, ELF3 (Homo sapiens, UniProt P78545 1-371); conditions: protein: recombinant; tags: N-terminal GST; dsDNA, one strand shown
T5 sequence: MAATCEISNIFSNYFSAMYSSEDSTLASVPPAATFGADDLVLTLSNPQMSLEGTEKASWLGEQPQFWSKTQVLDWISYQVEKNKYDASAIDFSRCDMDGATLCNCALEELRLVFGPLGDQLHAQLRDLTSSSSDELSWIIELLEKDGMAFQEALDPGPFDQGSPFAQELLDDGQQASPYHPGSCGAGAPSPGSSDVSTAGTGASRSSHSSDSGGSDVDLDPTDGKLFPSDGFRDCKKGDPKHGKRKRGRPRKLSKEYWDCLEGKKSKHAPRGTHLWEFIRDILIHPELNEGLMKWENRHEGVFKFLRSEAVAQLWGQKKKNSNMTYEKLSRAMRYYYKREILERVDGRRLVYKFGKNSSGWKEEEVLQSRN
Procedure, shortened: as §1

CRX = CRX (Homo sapiens, UniProt O43186 1-299); conditions: protein: recombinant; tags: N-terminal GST; dsDNA, one strand shown
Procedure, shortened: as §1

ETV1 = ETV1 (Homo sapiens, UniProt P50549 1-477); conditions: protein: recombinant; tags: N-terminal GST; dsDNA, one strand shown
Procedure, shortened: as §1

Chain of CRX (O43186 whole entry): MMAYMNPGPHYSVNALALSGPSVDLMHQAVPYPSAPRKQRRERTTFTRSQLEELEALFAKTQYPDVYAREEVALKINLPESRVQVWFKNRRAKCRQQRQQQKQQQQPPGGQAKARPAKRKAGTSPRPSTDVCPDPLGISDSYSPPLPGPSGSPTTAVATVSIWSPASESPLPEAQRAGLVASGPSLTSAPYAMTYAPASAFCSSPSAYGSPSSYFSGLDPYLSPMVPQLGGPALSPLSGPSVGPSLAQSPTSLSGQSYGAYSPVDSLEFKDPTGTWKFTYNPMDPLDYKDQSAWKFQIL
Chain of HSF1 (Q00613 whole entry): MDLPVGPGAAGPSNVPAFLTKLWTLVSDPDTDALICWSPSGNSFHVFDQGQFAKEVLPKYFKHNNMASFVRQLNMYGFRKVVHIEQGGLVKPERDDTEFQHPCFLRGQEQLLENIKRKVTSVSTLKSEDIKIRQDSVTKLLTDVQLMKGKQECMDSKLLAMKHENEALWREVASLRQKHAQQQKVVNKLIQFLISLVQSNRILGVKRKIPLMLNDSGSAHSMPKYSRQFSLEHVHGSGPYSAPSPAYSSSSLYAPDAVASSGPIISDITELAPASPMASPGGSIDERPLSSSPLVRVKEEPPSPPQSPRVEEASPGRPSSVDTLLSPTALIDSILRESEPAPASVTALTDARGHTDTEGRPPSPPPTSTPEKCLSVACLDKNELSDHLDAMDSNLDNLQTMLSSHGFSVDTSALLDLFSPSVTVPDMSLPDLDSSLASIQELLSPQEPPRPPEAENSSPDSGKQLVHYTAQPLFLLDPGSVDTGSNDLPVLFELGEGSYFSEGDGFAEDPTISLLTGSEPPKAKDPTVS
Chain of ELF4 (Q99607 whole entry): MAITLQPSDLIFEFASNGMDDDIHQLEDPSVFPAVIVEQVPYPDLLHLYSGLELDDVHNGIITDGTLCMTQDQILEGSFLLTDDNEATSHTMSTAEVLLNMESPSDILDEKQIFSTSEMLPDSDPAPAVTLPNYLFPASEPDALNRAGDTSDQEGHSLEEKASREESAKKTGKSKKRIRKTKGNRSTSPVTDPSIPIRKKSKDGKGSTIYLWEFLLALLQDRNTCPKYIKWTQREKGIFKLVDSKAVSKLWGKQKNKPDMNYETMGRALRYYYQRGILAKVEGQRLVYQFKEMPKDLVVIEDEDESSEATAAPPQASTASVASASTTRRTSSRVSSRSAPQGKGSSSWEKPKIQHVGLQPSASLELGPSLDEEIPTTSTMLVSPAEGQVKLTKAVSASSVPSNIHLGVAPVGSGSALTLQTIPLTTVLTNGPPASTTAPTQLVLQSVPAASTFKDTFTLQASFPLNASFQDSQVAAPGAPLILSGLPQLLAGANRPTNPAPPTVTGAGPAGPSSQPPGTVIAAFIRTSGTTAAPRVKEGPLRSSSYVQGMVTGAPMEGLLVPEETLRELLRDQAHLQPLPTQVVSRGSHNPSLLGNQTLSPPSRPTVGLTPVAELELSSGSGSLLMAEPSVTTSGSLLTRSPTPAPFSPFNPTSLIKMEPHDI
Chain of ETV5 (P41161 whole entry): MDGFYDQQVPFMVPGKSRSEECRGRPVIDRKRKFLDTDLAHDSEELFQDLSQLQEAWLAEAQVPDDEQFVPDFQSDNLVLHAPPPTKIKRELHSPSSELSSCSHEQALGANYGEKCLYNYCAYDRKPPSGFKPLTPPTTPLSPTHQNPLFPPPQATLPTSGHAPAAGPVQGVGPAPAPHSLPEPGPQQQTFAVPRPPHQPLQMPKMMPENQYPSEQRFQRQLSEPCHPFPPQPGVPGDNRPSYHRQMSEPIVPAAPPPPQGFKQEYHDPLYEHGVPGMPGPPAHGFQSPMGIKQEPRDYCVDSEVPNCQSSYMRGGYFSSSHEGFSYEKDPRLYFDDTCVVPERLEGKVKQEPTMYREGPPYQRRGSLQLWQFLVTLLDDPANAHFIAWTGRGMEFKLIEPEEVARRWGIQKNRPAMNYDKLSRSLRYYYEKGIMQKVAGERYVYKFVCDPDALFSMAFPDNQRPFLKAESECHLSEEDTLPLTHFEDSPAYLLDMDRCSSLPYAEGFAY
Chain of ETV1 (P50549 whole entry): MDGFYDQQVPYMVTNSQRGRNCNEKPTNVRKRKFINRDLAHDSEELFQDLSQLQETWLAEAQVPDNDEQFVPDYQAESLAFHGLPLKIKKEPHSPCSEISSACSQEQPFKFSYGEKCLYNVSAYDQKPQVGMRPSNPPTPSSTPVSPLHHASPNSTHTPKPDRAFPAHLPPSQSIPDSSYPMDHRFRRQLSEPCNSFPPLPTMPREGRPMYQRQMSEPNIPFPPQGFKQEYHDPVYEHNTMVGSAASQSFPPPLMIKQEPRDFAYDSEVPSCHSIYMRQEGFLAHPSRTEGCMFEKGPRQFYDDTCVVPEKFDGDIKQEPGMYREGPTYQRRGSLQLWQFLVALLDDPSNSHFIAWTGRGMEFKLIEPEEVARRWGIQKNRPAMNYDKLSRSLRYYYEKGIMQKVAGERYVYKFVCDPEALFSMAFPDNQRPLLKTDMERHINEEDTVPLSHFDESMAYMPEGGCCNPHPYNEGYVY

Q: With AGATTC as the sequence, how does the binding signal (FEV) read?
A: 1.13 fold enrichment (6-mer frequency, TF over GST control)

Q: What about the binding signal (ETV5) of the same sequence?
A: 1.07 fold enrichment (6-mer frequency, TF over GST control)

Q: And the binding signal (HSF1)?
A: 2 fold enrichment (6-mer frequency, TF over GST control)

Q: And the binding signal (SPIC)?
A: 1.24 fold enrichment (6-mer frequency, TF over GST control)

Q: And the binding signal (ELF4)?
A: 1.16 fold enrichment (6-mer frequency, TF over GST control)

Q: What about the binding signal (ELK4) of the same sequence?
A: 1.18 fold enrichment (6-mer frequency, TF over GST control)

Q: What about the binding signal (ETV2) of the same sequence?
A: 1.32 fold enrichment (6-mer frequency, TF over GST control)

Q: What about the binding signal (ELF3) of the same sequence?
A: 1.11 fold enrichment (6-mer frequency, TF over GST control)

Q: What about the binding signal (CRX) of the same sequence?
A: 1.41 fold enrichment (6-mer frequency, TF over GST control)

Q: And the binding signal (ETV1)?
A: 1.22 fold enrichment (6-mer frequency, TF over GST control)
